# In the library only some 5.4% were active in any assay of this set; here they are far more common.
# p53 reactivator: re-activators of mutant p53; H1299 p53-A138V BP100-luciferase reporter, luminescence, 24 h; Potency, µM (top dose mostly 92.2 µM), for the others: top-dose activity change, positive = activation, actives largely listed as activators; 320,000 tested, 0.063% active; AID 504706; also: potency is read from the fitted curve at half-maximal effect; % of control where 0% means no effect; nearly all actives have a fitted effect of over 45% in size
#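 H1299 (p53-null), stable ts p53-A138V + BP100-Luc; 1000 cells/well, Opti-MEM/10% FBS; cpd 4 pt, 1:5; 24 h, 37 deg C, 5% CO2; detection reagent 10 min RT; luminescence.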
# CtBP-E1A blk: CtBP/E1A binding inhibition | activity change, % (no concentration beside the values) | AlphaScreen GST-E1A/His-CtBP binding, 1536-well; hits give low values | AID 651724 | 340,000 tested, 0.49% active; in the data active = activity change below about -65%; inconclusive = mostly about -30% to -63%; also: % is scaled to controls: 0 for no effect and ±100 for the full control effect
#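 GST-E1A and His-tagged CtBP (125 nM each as 5X stock) were preincubated with pin-transferred compound for 2 h at 37 °C in the dark, then glutathione donor and nickel acceptor beads were added for 1 h before AlphaScreen reading.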
# Six1-Eya2 blk: Six1/Eya2 interaction inhibition. activity change, % (no concentration beside the values). AlphaScreen GST-Six1/His-Eya2 binding, biochemical; hits give low values. 360,000 tested, 0.56% active. AID 651725; in the data active = activity change below about -65%; inconclusive = mostly about -30% to -63%; also: % is scaled to controls: 0 for no effect and ±100 for the full control effect
#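 Compounds are tested against tagged Six1 and Eya2 proteins bridged by glutathione donor and nickel acceptor beads; after a one-hour incubation at 37 °C without light, AlphaScreen emission is recorded.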
# RORg inh: blocks mouse ROR gamma transcriptional activity; Drosophila S2 Gal4-RORgamma UAS-luciferase reporter, 20 h; Potency, µM (titrated, usually from 53.6 µM), inactives show at the highest dose activity change, negative = inhibition, usual class: inhibitors; 310,000 tested, 5.4% active; P51450; AID 2551; also: potency is read from the fitted curve at half-maximal effect; % is scaled to controls: 0 for no effect and ±100 for the full control effect; nearly all actives have a fitted effect of over 60% in size
#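 In this cell-based reporter format, copper sulfate (700 uM final) drives Gal4–ROR gamma fusion expression from a metallothionein promoter in Drosophila Schneider cells; compounds preincubated 1 hr, reporter read after 20 hr at ambient temperature.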
# Gal4-VP16 FLuc: Gal4-VP16 reporter inhibition counter-screen; Drosophila S2 Gal4-VP16 UAS-luciferase, luminescence, 20 h; Potency, µM (top dose mostly 53.6 µM), inactives show top-dose activity, negative = inhibition, most hits filed as inhibitors; 310,000 tested, 3.5% active; AID 2546;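 also: Gal4-VP16 expression switched on by copper sulfate through the metallothionein promoter; potency is read from the fitted curve at half-maximal effect; % is scaled to controls: 0 for no effect and ±100 for the full control effect; nearly all actives have a fitted effect of over 50% in size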
# Active calls of the source: *; ? = inconclusive; . = not tested or not shown; [ ] = another dose, or the depositor's remark. Unless noted, calls follow the shape of the dose curve; as a rule, active = well fitted curve in the direction sought with a large enough effect; inconclusive = small, poorly fitted or top-dose-only effect, or another doubt; inactive = no such curve, though single readings can be large; an effect the other way counts as inactive or inconclusive.
SMILES,p53 reactivator,CtBP-E1A blk,Six1-Eya2 blk,RORg inh,Gal4-VP16 FLuc
O=C(NCc1ccco1)c1cccn2c(=O)c3cc4ccccc4cc3nc12,8%,.,.,?,11µM*
c1ccc2c(c1)ncn2-c1ncnc2sc3c(c12)CCCC3,7%,-1,1,?,-2%
Cc1cccc2cc(C#N)c(NCc3ccccc3)nc12,-19%,.,33,5.6µM*,7.1µM*
CCOC(=O)c1sc(NC(=O)c2cc3ccccc3o2)nc1C,21%,2,0,4µM*,?
CC(=O)CSc1ncnc2sc3c(c12)CCCC3,5%,8,13,-29%,11%
O=C(Nc1nc(=O)c2ccccc2s1)c1ccc(Cl)cc1,?,-4,2,3.2µM*,26%[0.365 µM]
Cc1cc(C(=O)N/N=C/c2ccc(N(C)C)cc2)c2ccccc2n1,5%,0,-7,16µM*,-7%
COc1cccc(/C=N/NC(=O)CSCC(=O)Nc2ccccc2)c1O,?,-85*,-70*,0.5µM*,1.6µM*
CCOC(=O)C1CCN(C(=O)C2CCN(S(=O)(=O)c3ccc4ccccc4c3)CC2)CC1,-19%,6,14,?,13%
C[C@H](CO)N1C[C@H](C)[C@@H](CN(C)Cc2cccc(O)c2)OCc2cnnn2CCCC1=O,.,0,-1,.,.
O=C(CC(=O)c1cc(Cl)ccc1O)c1ccccc1,-1%,11,-5,?,11µM*
NC(=S)N=Nc1c(O)cc(O)c2[nH]c(=O)ccc12,.,-3,-85*,.,.
CCCn1c(SCC(=O)NC2CCCC2)nc2c1c(=O)n(C)c(=O)n2C,4%,-1,-1,15%,2%
S=C(NCc1ccccc1)NCc1ccccc1,-3%,14,-2,?,-8%
CN1CCN(C(=S)c2cn(CCOc3ccccc3F)c3ccccc23)CC1,6%,-2,?,14µM*,-8%
CCc1cccc(CC)c1NC(=O)c1cccc(NC(=O)c2ccccc2)c1,-4%,-9,-13,29%,11%
CC(=O)N1CN(Cc2ccccn2)Cc2c1sc1c2CCCC1,?,?,-74*,-26%,-3%
Cc1ccc2c(c1)c1c3n2CCN=C3CCC1,-3%,-2,-2,11µM*,?
Cc1cc2nc(-c3ccc(SCC(=O)Nc4ccc(S(=O)(=O)NC5CC5)cc4)nc3)[nH]c2cc1C,2.8µM*,10,-9,?,?
Cc1ccc(C)c(NC(=S)c2nc3ccccc3s2)c1,?,?,?,0.4µM*,0.71µM*
CCOc1ccc(/C=N/NC(=S)NC2CC3CCC2C3)cc1 (stereo not drawn),6%,-13,-26,5µM*,?
CCC(=O)NC(=S)Nc1ccccc1OC,-2%,-9,-12,?,?
Cc1nc2c(ccc3nc(NC(=O)c4ccc5c(c4)OCCO5)sc32)s1,?,12,4,0.2µM*,0.089µM*
COc1ccccc1NC(=O)C1CCCN(S(=O)(=O)c2c(C)noc2C)C1 (stereo not drawn),2%,-1,1,-18%,1%
CS(=O)(=O)Nc1cccc(-c2cncnc2NCc2ccccc2)c1,.,.,.,-11%,-5%
SMILES,p53 reactivator,CtBP-E1A blk,Six1-Eya2 blk,RORg inh,Gal4-VP16 FLuc
O=C(/C=C/c1cccc(Cl)c1)Nn1c(-c2cccs2)nc2ccccc2c1=O,-7%,2,-3,?,2%
CC(C)C(=O)NC(=S)Nc1ccccc1N1CCN(C(=O)c2ccc(Cl)cc2)CC1,-4%,-9,-4,5.6µM*,5µM*
CCCN(CCC)CCCNC(=S)Nc1ccc2nc(N3CCCC3)cc(C)c2c1,-1%,.,-8,10%,-2%
CC(=O)NC(c1cccs1)c1cc(F)c2cccnc2c1O (stereo not drawn),5%,.,.,.,.
C=C1CC2C(=O)N(Cc3ccccc3)C(C(=O)O)C1N2C(=O)OC(C)(C)C (stereo not drawn),.,.,.,2%,5%
Fc1ccc(NC(=S)Nc2ccc(Cl)cc2)cc1,19%,0,0,?,-4%
CCN1CCN(CCNC(=O)c2ccc(/C=C3/Sc4ccccc4N(Cc4cccc(Cl)c4)C3=O)cc2)CC1,13%,-23,-11,-43%,?
COc1ccc([C@@H]2CC(=O)c3c(O)cc(O[C@@H]4O[C@H](CO)[C@@H](O)[C@H](O)[C@H]4O[C@@H]4O[C@@H](C)[C@H](O)[C@@H](O)[C@H]4O)cc3O2)cc1,.,.,.,3%,1%
O=C(N/N=C/C=C/c1ccccc1)c1cccs1,9%,-3,4,2.8µM*,2.8µM*
O=C(c1cc(-c2ccc(Cl)cc2Cl)on1)N1CCOCC1,28%,9,4,10µM*,?
CCCCC/C=C\C/C=C\CCCCCCCC(=O)NC(C)C(=O)O (stereo not drawn),.,.,.,-16%,-8%
O=C(N=Nc1c(O)n(C2OC(=O)c3ccccc32)c2ccccc12)c1ccc(O)cc1 (stereo not drawn),?,1,27,2.8µM*,2.8µM*
O=C(NN=C1c2ccccc2-c2ccccc21)c1ccccc1Br,-8%,-5,-7,7.1µM*,10µM*
COc1ccc2nc(C)cc(N3CCOCC3)c2c1,-19%,0,-2,34%,0%
CCOC(=O)c1cc2c(=Cc3ccc(N(C)C)cc3)c3ccccc3n2[n+]1C,.,0,-69*,.,.
N/C(=N\OC(=O)c1cccc2ccccc12)c1cccc([N+](=O)[O-])c1,6%,-3,-2,-15%,?
CCOC(=O)/C(=C/c1c(C)n(C)c2ccc([N+](=O)[O-])cc12)C(C)=O,-27%,-14,7,13µM*,?
Cc1nc(N2CCc3ccccc3C2)[nH]c(=O)c1Cc1ccccc1,1%,1,-9,44%,2%
CCn1cc(/C=N/NC(=O)c2ccc3c(c2)OCO3)cn1,2%,-8,-2,-10%,2%
O=C(c1cccc(F)c1)N(Cc1nc2ccccc2c(=O)[nH]1)C1CCCC1,2%,.,0,6.3µM*,?
Cn1c(=O)c(CCc2ccccc2)nc2cnc(OCc3ccccc3)nc21,.,.,.,-1%,10%
CC(=O)NC(=S)Nc1ccccc1F,2%,.,7,?,?
COc1ccc(/C=N\NC(=O)c2ccc(F)cc2)cc1COc1ccccc1C(N)=O,0%,-30,-26,7%,8%
COC1OC(CO)C(OC2OC(C(=O)O)C(OC3OC(COS(=O)(=O)O)C(OC4OC(C(=O)O)C(OC5OC(CO)C(OC6OC(C(=O)O)C(OC7OC(COS(=O)(=O)O)C(OC8OC(C(=O)O)=C[C@H](O)C8OS(=O)(=O)O)C(O)C7NC(C)=O)[C@@H](O)C6O)C(O)C5NC(C)=O)[C@@H](O)C4O)C(O)C3NC(C)=O)[C@@H](O)C2O)C(O)C1NC(C)=O (stereo partly drawn),.,.,.,-2%,3%

# High-throughput results: PubChem BioAssay, National Center for Advancing Translational Sciences (NCATS)
